Results filed as inconclusive are left out. Active and inactive are the calls of the source. Calls come from the whole dose curve; as a rule, active = well fitted curve in the direction sought with a large enough effect; inconclusive = small, poorly fitted or top-dose-only effect, or another doubt; inactive = no such curve, though single readings can be large; an effect the other way counts as inactive or inconclusive.
What was measured:
[1] = Cellular Toxicity (caspase-3) Mesangial (AID 660); details: mesangial cells, normalized: DMSO 0%, 100 µM tamoxifen 100%; at 91.7 µM (top of the series);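 note: combined caspase 3 and 7 activity read by Caspase-Glo luminescence; cells exposed to compound for 16 h before the caspase read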
Outline: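 Concentration-response qHTS: compound-induced rise in caspase 3/7 luminescence in human mesangial cells after 16 h, normalized to DMSO and 100 uM tamoxifen controls.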

[2] = Cellular Toxicity (caspase-3) SK-N-SH (AID 661);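 note: 0% = DMSO basal and 100% = 10 µM staurosporine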
Outline: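 Caspase 3/7 activation is measured as a luminescence increase from aminoluciferin released by substrate cleavage in SK-N-SH cells after 16 hr compound treatment; values are AC50 from concentration-response curves.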

[3] = Cellular Toxicity (caspase-3) H-4-II-E (AID 663); details: H-4-II-E rat hepatoma, scaled: DMSO 0%, 100 µM tamoxifen 100%; at 92.2 µM (top of the series)
Outline: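 Apoptosis induction is scored as increased luminescence from caspase 3/7 substrate cleavage in rat hepatoma H-4-II-E cells exposed to compound for 16 hr. Activity is scaled between DMSO and 100 uM tamoxifen.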

[4] = Cellular Toxicity (caspase-3) Hek293 (AID 664); details: HEK293 caspase-3 activation, DMSO = 0%, 100 µM tamoxifen = 100%; at 92.2 µM (top of the series);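 note: cells exposed to compound for 16 h at 37 °C before readout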
Outline: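 Activation of caspase-3/7 is measured as increased luminescence from cleaved peptide-aminoluciferin substrate in HEK293 cells treated 16 hours at 37 °C. AC50 values come from Hill-equation fits of concentration-response data.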

[5] = Cellular Toxicity (caspase-3) N2a (AID 665);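 note: compound exposure lasted 16 h at 37 °C before readout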
Outline: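 Plated mouse neuroblastoma N2a cells received titrated compounds for 16 h in complete medium. Caspase activity was then detected with a peptide-aminoluciferin luminescent reagent.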

[6] = Cellular Toxicity (caspase-3) NIH 3T3 (AID 666);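 note: caspase signal read after 16 h compound exposure; 0% = DMSO basal and 100% = 100 µM tamoxifen stimulation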
Outline: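 Concentration-response qHTS in NIH 3T3 mouse fibroblasts scores caspase-3/7 activation as rising luminescence after 16 hr compound exposure. Signals are scaled between DMSO-only and 100 uM tamoxifen.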

[7] = Cellular Toxicity (caspase-3) Renal Proximal Tubule (AID 667); details: Potency: caspase-3 activation;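 note: cells exposed to compound for 16 hours at 37 °C before detection; 0% = DMSO basal and 100% = 10 µM staurosporine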
Outline: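 Primary rat proximal tubule cells, 1000/well, 5 h plating at 37 °C, then compound 16 h at 37 °C. Caspase-Glo 3/7 reagent, 1 h RT, luminescence. Normalized to DMSO (basal) and 10 uM staurosporine (100%); Hill-fit AC50.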

[8] = target: Cytochrome P450 3A4 (Homo sapiens) (UniProt P08684); test: qHTS Assay for Inhibitors and Substrates of Cytochrome P450 3A4 (AID 884); note: % is set by controls: 0 for no effect and ±100 for the full control effect; nearly all actives have a fitted effect of over 50% in size
Outline: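 20 nM human CYP3A4 with 25 uM Luciferin-PPXE (at KM) in 200 mM KPO4, preincubated 10 min with compound; NADPH regeneration started a 60 min RT reaction. Luciferin detected by luminescence, normalized to 57 uM ketoconazole as full inhibition.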

[9] = Cell Viability - LYMP2-001 (AID 921);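 note: 0% = DMSO only and full inhibition = tetraoctylammonium bromide control wells; nearly all actives have a fitted effect of over 70% in size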
Outline: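 Human lymphoblastoid cells (Coriell), 2500 per well, were preincubated 5 hr at 37 C, then exposed to compounds in complete medium for 24 hr at 37 C. Cellular ATP was read by CellTiter-Glo luminescence; AC50 from Hill fits of concentration-response data.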

[10] = MultiTox-Fluor Cytotoxicity Assay - LYMP1-001 - Dead Cells (AID 946);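 note: 0% = DMSO and 100% = tetraoctylammonium bromide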
Outline: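 In this qHTS, 15 uM tetraoctylammonium bromide defined 100% and DMSO defined basal activity. Lymphoblastoid cells (LYMP1-001, 2500 per well) received compound for 16 hr at 37 C before a fluorogenic dead-cell substrate readout at 485/520 nm.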

[11] = MultiTox-Fluor Cytotoxicity Assay - LYMP1-001 - Live Cells (AID 947);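 note: 0% = DMSO only and full inhibition = tetraoctylammonium bromide control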
[12] = Cell Viability - LYMP1-002 - Assay at 16 hr (AID 948);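 note: 0% = DMSO alone and full effect = 92 µM tetraoctylammonium bromide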
Outline: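 Human lymphoblastoid cells (LYMP1-002), 2500/well, were preincubated 5 hr at 37 C, then exposed to compounds for 16 hr at 37 C in complete medium. Cellular ATP was read by CellTiter-Glo luminescence after 30 min at room temperature; AC50 from Hill fits.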

[13] = MultiTox-Fluor Cytotoxicity Assay - LYMP1-002 - Live Cells (AID 955); note: % is set by controls: 0 for no effect and ±100 for the full control effect
Outline: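 Cytotoxicity in the human lymphoblastoid line LYMP1-002 is measured as loss of live-cell protease activity after 16 h treatment in complete culture medium. AC50 is derived from Hill-equation fits of qHTS concentration-response data.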

[14] = MultiTox-Fluor Cytotoxicity Assay - LYMP1-002 - Dead Cells (AID 960);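 note: 0% = DMSO and 100% = tetraoctylammonium bromide; nearly all actives have a fitted effect of over 60% in size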
Outline: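 Acute cytotoxicity in a human lymphoblastoid line is scored as rising dead-cell protease signal after 16 hr exposure at 37 C, measured fluorometrically (485/520).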

[15] = MultiTox-Fluor Cytotoxicity Assay - LYMP1-003 - Dead Cells (AID 961);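 note: 0% = DMSO and 100% = tetraoctylammonium bromide; nearly all actives have a fitted effect of over 70% in size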
Outline: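 Acute toxicity is scored as increased dead-cell protease activity in human lymphoblastoid LYMP1-003 cells after 16 h compound exposure in complete culture medium. Activity is normalized to DMSO basal and 15 uM tetraoctylammonium bromide as full response.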

[16] = MultiTox-Fluor Cytotoxicity Assay - LYMP1-003 - Live Cells (AID 962);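 note: 0% = DMSO only and full loss = 92 µM tetraoctylammonium bromide; cytotoxic hits lower the live-cell protease signal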
Outline: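 Cells plated at 2500 per well and incubated 5 hr; compounds added and incubated 16 hr at 37 C; MultiTox-Fluor reagent added for 60 min at room temperature; fluorescence of liberated AFC measured at 405/510 nm.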

[17] = Cell Viability - LYMP1-003 - Assay at 24 hr (AID 963);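 note: plate controls were DMSO only for no effect and tetraoctylammonium bromide positive control for full effect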
Outline: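 Acute toxicity in LYMP1-003 lymphoblastoid cells: 24 hr compound treatment at 37 C, ATP measured with CellTiter-Glo after 30 min at room temperature. AC50 derived by fitting the Hill equation to qHTS titrations.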

[18] = Cell Viability - LYMP1-003 - Assay at 40 hr (AID 964); note: % is set by controls: 0 for no effect and ±100 for the full control effect; nearly all actives have a fitted effect of over 60% in size
Outline: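 This qHTS cytotoxicity screen treats human lymphoblastoid cells (LYMP1-003) with compounds for 40 hr and quantifies cellular ATP via luciferase luminescence.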

[19] = Cell Viability - LYMP2-003 (AID 965);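 note: cells exposed to compounds for 24 h before reading; 0% = DMSO only and full effect = 92 µM tetraoctylammonium bromide; nearly all actives have a fitted effect of over 50% in size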
Outline: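 Human lymphoblastoid cells (2500/well) were pre-incubated 5 hr at 37 C, then exposed to compounds over a concentration range for 24 hr at 37 C. Intracellular ATP was read by CellTiter-Glo luminescence; AC50 came from Hill-equation fits.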

Chain of Cytochrome P450 3A4 (Homo sapiens) (P08684 whole entry, looked up): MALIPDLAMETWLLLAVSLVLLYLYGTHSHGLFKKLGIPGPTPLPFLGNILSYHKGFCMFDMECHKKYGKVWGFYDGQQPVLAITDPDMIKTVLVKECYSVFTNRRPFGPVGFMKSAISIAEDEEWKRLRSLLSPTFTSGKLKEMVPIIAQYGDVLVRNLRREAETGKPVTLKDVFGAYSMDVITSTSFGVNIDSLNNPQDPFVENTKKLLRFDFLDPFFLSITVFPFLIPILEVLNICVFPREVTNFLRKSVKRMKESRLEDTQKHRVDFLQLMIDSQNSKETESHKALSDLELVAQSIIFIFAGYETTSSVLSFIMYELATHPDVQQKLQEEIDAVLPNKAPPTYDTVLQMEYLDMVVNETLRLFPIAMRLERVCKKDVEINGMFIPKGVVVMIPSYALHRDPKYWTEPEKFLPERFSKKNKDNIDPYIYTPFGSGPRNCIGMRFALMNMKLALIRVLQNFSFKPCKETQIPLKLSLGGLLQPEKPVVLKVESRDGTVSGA

C=CCCCC
inactive: caspase-3 activation [1] -0.265% | outcome [2] | caspase-3 activation [3] 0.498% | caspase-3 activation [4] 1.21% | outcome [5] | outcome [6] | Potency [7] | Potency [8] | Potency [9] | outcome [10] | outcome [11] | outcome [12] | outcome [13] | outcome [14] | Potency [15] | Potency [16] | Potency [17] | Potency [18] | Potency [19]

CC(=O)Nc1cccc(N)c1
inactive: caspase-3 activation [1] 0.0656% | outcome [2] | caspase-3 activation [3] 0.403% | caspase-3 activation [4] 0.134% | outcome [5] | outcome [6] | Potency [7] | Potency [8] | Potency [9] | outcome [10] | outcome [11] | outcome [12] | outcome [13] | outcome [14] | Potency [15] | Potency [16] | Potency [17] | Potency [18] | Potency [19]

O=Cc1ccc(Cl)cc1
inactive: caspase-3 activation [1] 0.65% | outcome [2] | caspase-3 activation [3] 0.113% | caspase-3 activation [4] 2% | outcome [5] | outcome [6] | Potency [7] | Potency [8] | Potency [9] | outcome [10] | outcome [11] | outcome [12] | outcome [13] | outcome [14] | Potency [15] | Potency [16] | Potency [17] | Potency [18] | Potency [19]

Nc1cccc2c(=O)[nH][nH]c(=O)c12
inactive: caspase-3 activation [1] -0.301% | outcome [2] | caspase-3 activation [3] 0.0355% | caspase-3 activation [4] -1.17% | outcome [5] | outcome [6] | Potency [7] | Potency [8] | Potency [9] | outcome [10] | outcome [11] | outcome [12] | outcome [13] | outcome [14] | Potency [15] | Potency [16] | Potency [17] | Potency [18] | Potency [19]

C1COC1
inactive: caspase-3 activation [1] 0.626% | outcome [2] | caspase-3 activation [3] 1.05% | caspase-3 activation [4] -1.66% | outcome [5] | outcome [6] | Potency [7] | Potency [8] | Potency [9] | outcome [10] | outcome [11] | outcome [12] | outcome [13] | outcome [14] | Potency [15] | Potency [16] | Potency [17] | Potency [18] | Potency [19]

O=[N+]([O-])c1cccc(C(F)(F)F)c1
inactive: caspase-3 activation [1] -1.76% | outcome [2] | caspase-3 activation [3] -0.931% | caspase-3 activation [4] 0.383% | outcome [5] | outcome [6] | Potency [7] | Potency [8] | Potency [9] | outcome [10] | outcome [11] | outcome [12] | outcome [13] | outcome [14] | Potency [15] | Potency [16] | Potency [17] | Potency [18] | Potency [19]

OC(CCl)CCl
inactive: caspase-3 activation [1] 2.07% | outcome [2] | caspase-3 activation [3] 1.01% | caspase-3 activation [4] 2.01% | outcome [5] | outcome [6] | Potency [7] | Potency [8] | Potency [9] | outcome [10] | outcome [11] | outcome [12] | outcome [13] | outcome [14] | Potency [15] | Potency [16] | Potency [17] | Potency [18] | Potency [19]

CCC(O)C(C)(C)C (stereo not given)
inactive: caspase-3 activation [1] 0.94% | outcome [2] | caspase-3 activation [3] -0.43% | caspase-3 activation [4] 1.79% | outcome [5] | outcome [6] | Potency [7] | Potency [8] | Potency [9] | outcome [10] | outcome [11] | outcome [12] | outcome [13] | outcome [14] | Potency [15] | Potency [16] | Potency [17] | Potency [18]

CCCCCCCCN
inactive: caspase-3 activation [1] -0.125% | outcome [2] | caspase-3 activation [3] 0.977% | caspase-3 activation [4] 0.408% | outcome [5] | outcome [6] | Potency [7] | Potency [8] | Potency [9] | outcome [10] | outcome [11] | outcome [12] | outcome [13] | outcome [14] | Potency [15] | Potency [16] | Potency [17] | Potency [18] | Potency [19]

C[C@@H]1CC2(OC[C@]3(C)O[C@H]23)O[C@H]2C[C@@]3(C)[C@@H]4CC[C@H]5C(C)(C)C(O[C@@H]6OC[C@@H](O)[C@H](O)[C@H]6O)CC[C@@]56C[C@@]46CC[C@]3(C)[C@@H]12 (stereo not given in full)
inactive: caspase-3 activation [1] 2.15% | outcome [2] | caspase-3 activation [3] 2.6% | caspase-3 activation [4] 3.04% | outcome [5] | outcome [6] | Potency [7] | Potency [8] | Potency [9] | outcome [10] | outcome [11] | outcome [12] | outcome [13] | outcome [14] | Potency [15] | Potency [16] | Potency [17] | Potency [18] | Potency [19]

CCCCCO
inactive: caspase-3 activation [1] 1.64% | outcome [2] | caspase-3 activation [3] -0.271% | caspase-3 activation [4] -0.0419% | outcome [5] | outcome [6] | Potency [7] | Potency [8] | Potency [9] | outcome [10] | outcome [11] | outcome [12] | outcome [13] | outcome [14] | Potency [15] | Potency [16] | Potency [17] | Potency [18] | Potency [19]

CC1CCCO1 (stereo not given)
inactive: caspase-3 activation [1] -0.0447% | outcome [2] | caspase-3 activation [3] -0.992% | caspase-3 activation [4] -1.6% | outcome [5] | outcome [6] | Potency [7] | Potency [8] | Potency [9] | outcome [10] | outcome [11] | outcome [12] | outcome [13] | outcome [14] | Potency [15] | Potency [16] | Potency [17] | Potency [18] | Potency [19]

C1CCC2OC2C1 (stereo not given)
inactive: caspase-3 activation [1] -0.0644% | outcome [2] | caspase-3 activation [3] -0.699% | caspase-3 activation [4] 1.05% | outcome [5] | outcome [6] | Potency [7] | Potency [8] | Potency [9] | outcome [10] | outcome [11] | outcome [12] | outcome [13] | outcome [14] | Potency [15] | Potency [16] | Potency [17] | Potency [18] | Potency [19]

O=C(O)c1ccc(C(=O)O)cc1
inactive: caspase-3 activation [1] -1.02% | outcome [2] | caspase-3 activation [3] 0.895% | caspase-3 activation [4] -1.8% | outcome [5] | outcome [6] | Potency [7] | Potency [8] | Potency [9] | outcome [10] | outcome [11] | outcome [12] | outcome [13] | outcome [14] | Potency [15] | Potency [16] | Potency [17] | Potency [18] | Potency [19]

Reference: PubChem BioAssay (NCATS)
